# Test results from the OligoGym collection.
# Target: C6orf203
# Test: pooled miR-30 sensor sort-seq; sequence = guide strand
# Settings: shRNA
# Also: reference of the scale not given here.
row,Sequence,sensor-assay potency score (higher = more potent)
1,TTTCACTTTCAGTCTTCTCTTC,0.689
2,TTAGTAGATTTTGTAGACCTTA,-0.225
3,TTTGTAGAAAGCATCTTCCACT,-0.297
4,TTATAGTTTTTGACTACAGTAG,-0.647
5,TAGTTTTTGACTACAGTAGGAT,-0.319

# Target: C6orf223
# Test: as above
# Settings: shRNA
row,Sequence,sensor-assay potency score (higher = more potent)
1,TAATTAGAGCGCATTAGCCGTG,-0.678
2,TTGAGGACAGCTGAAGTCTTGC,-0.761
3,TTTCTTCTCGCGCTCGGGGTGT,-0.841
4,TAATTTCTTCTCGCGCTCGGGG,-0.685
5,AATTAGAGCGCATTAGCCGTGC,-0.806
6,TCTTCTGGATGCTCTGACCATC,-1.03
7,TTTGAGGACAGCTGAAGTCTTG,-0.66
8,AAACACTCTGTCTTCCTGCTTT,0.482
9,TAGAGGAGAGCTCTGAGCCTGG,-0.55
10,TTCTTCTGGATGCTCTGACCAT,-0.868
11,TTGGCTGAGTCAGACTCTCGGA,-0.102
12,AAGTCTTGCCACTTCTTCTGGA,-0.0269
